The panel holds about 83,000 compounds, 20% with a hit somewhere; the sample as a whole holds those more often.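 Negative percent growth values reflect cell death: -40 means 40% of the cells present at the start died, and -100 means all died.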 Values without a mark were called inactive. Activity calls are given as the source filed them. Rule for the calls: active = growth percent below 10; inactive = the rest.
What follows are molecules tested on OVCAR-4 ovarian (assay: NCI-60 one-dose screen, 48 h (100 = growth as untreated, 0 = no growth, -100 = all killed)). Settings: 10 µM unless noted.

Question: `COc1ccc(-c2c(N)n[nH]c2-c2cc3c(c(OC)c2OC)OCO3)cc1` was tested. Which growth did it give?
Answer: The growth was 99.1%.

Question: How did the growth turn out when `COc1cc(-c2nn(-c3cccc(NC(=O)c4cccc(C(F)(F)F)c4)c3)cc2-c2ccncc2)ccc1Cl` was run?
Answer: Its growth is 46.5%.

Question: `Clc1ccc(-c2nc3ccccc3s2)cc1Cl` was tested. Which growth did it give?
Answer: Its growth is 81.3%.

Question: Which growth does the source give for `Fc1ccc(CNCCNc2ncnc3c2cnn3-c2ccccc2)cc1` here?
Answer: The growth was 97.4%.

Question: Which growth does the source give for `COc1ccc(-n2c(=O)sc3c(Cl)nc(C)nc32)c(OC)c1` here?
Answer: The growth was 101%.

Question: With `O=C(O)c1nc(-c2ccccc2)oc1N1CCOCC1` as the molecule, how does the growth read?
Answer: The growth was 108%.

Question: With `Cn1c(=O)c2[nH]c(C3CC=CCC3)nc2n(C)c1=O` (stereo not drawn) as the molecule, how does the growth read?
Answer: The growth was 111%.

Question: How did the growth turn out when `COc1ccc(C2C=C(c3ccc(N)cc3)N=C3SC=CN32)cc1OC` (stereo not drawn) was run?
Answer: Its growth is 102%.

Question: How did the growth turn out when `O=S(=O)(NCCNc1nccc(-c2c(-c3ccc(O)cc3)nc3sccn23)n1)c1cccc2ccccc12` was run?
Answer: The growth was 91.6%.

Question: `O=S(=O)(NCCNc1nccc(-c2c(-c3ccc(F)cc3)nc3sccn23)n1)c1ccc(F)cc1` was tested. Which growth did it give?
Answer: The growth was 81.4%.

Question: `COc1ccc(/C=C2\CN(Cc3cn(CCNc4ccnc5cc(Cl)ccc45)nn3)C/C(=C\c3ccc(OC)c(OC)c3)C2=O)cc1OC` was tested. Which growth did it give?
Answer: The growth was 29.8%.

Question: How did the growth turn out when `Cc1ccc(S(=O)(=O)c2nc(-c3ccccc3)oc2S(C)(=O)=O)cc1` was run?
Answer: Its growth is 80.5%.

Question: For `COc1ccc(C2=Nn3c(nnc3-n3nc(C)cc3C)SC2)cc1`, which growth is on record?
Answer: The growth was 61.1%.

Question: How did the growth turn out when `O=C(O)/C=C/C(=O)c1ccc(Cl)cc1` was run?
Answer: Its growth is 116%.

Question: With `Cc1ccc(S(=O)(=O)NCCNc2nccc(-c3c(-c4ccc(O)cc4)nc4sccn34)n2)cc1` as the molecule, how does the growth read?
Answer: Its growth is 102%.

Question: With `C=C1CCC[C@]2(C)CCC[C@H](C)[C@@H](OC(C)=O)[C@@H]3OC(=O)C(=C)[C@@H]3C[C@H]1O2` as the molecule, how does the growth read?
Answer: Its growth is 61.2%.

Question: With `Cc1cc(N)n(S(=O)(=O)c2oc(-c3ccccc3)nc2C#N)n1` as the molecule, how does the growth read?
Answer: The growth was 106%.

Question: `COc1ccc(-c2cc3c(OC)c(OC)c(OC)cc3oc2=O)cc1` was tested. Which growth did it give?
Answer: The growth was 81.3%.

Question: With `COc1ccc(OC)c(C2OC(c3ccc4ccccc4c3O)=NN2C(C)=O)c1` (stereo not drawn) as the molecule, how does the growth read?
Answer: Its growth is 75.5%.

Question: With `Cc1ccc(NS(=O)(=O)c2cc(C)ccc2C)cc1` as the molecule, how does the growth read?
Answer: Its growth is 92.6%.

Question: For `COc1cc(-c2nn(-c3cccc(NC(=O)c4ccccc4)c3)cc2-c2ccncc2)ccc1Cl`, which growth is on record?
Answer: Its growth is 46.5%.

Question: How did the growth turn out when `O=C(Nc1cccc(-n2cc(-c3ccncc3)c(-c3ccc(Cl)c(O)c3)n2)c1)Nc1ccc(Cl)c(Cl)c1` was run?
Answer: Its growth is 29.4%.

Question: Which growth does the source give for `O=S(=O)(NCCNc1nccc(-c2c(-c3cccc(O)c3)nc3sccn23)n1)c1ccc(F)cc1` here?
Answer: Its growth is 103%.

Question: How did the growth turn out when `O=C(Nc1ccc2c(c1)OCCO2)C(=O)c1c[nH]c2ccccc12` was run?
Answer: The growth was 51.2%.

Question: For `CCCCCCCC/C=C/CCCCCCCC1=NC(C)(C)CN1C(C)(C)CO`, which growth is on record?
Answer: Its growth is 42.5%.

Question: For `COc1ccc(-n2c(=S)sc3c(Cl)nc(C)nc32)c(OC)c1`, which growth is on record?
Answer: The growth was 95.6%.

Question: How did the growth turn out when `CCOC(=O)c1cn2c3c(cc(C)cc3c1=O)C(=O)/C(=C/c1ccccc1)C2` was run?
Answer: Its growth is 88.1%.

Question: Which growth does the source give for `CN(C)CC(C(=O)c1ccccc1)c1ccccc1` (stereo not drawn) here?
Answer: Its growth is 43.1%.

Question: How did the growth turn out when `NC(=O)CCCN1C/C(=C\c2ccccc2)C(=O)c2ccccc21` was run?
Answer: The growth was 98.9%.

Question: For `COc1ccc(Nc2nn3c(C)cc(C)nc3c2C(=O)Nc2ccc(C)cc2)c(OC)c1`, which growth is on record?
Answer: Its growth is 102%.

Question: Which growth does the source give for `COc1cc(-c2nn(-c3cccc(NC(=O)c4ccc(Cl)c(C(F)(F)F)c4)c3)cc2-c2ccncc2)ccc1Cl` here?
Answer: Its growth is 66%.

Question: For `COc1cc(-c2nc(-c3nc4ccc(Cl)cc4[nH]3)cc3c2[nH]c2ccccc23)cc(OC)c1OC`, which growth is on record?
Answer: The growth was 59.9%.

Question: Which growth does the source give for `Cc1c(C(N)=O)sc2c1c(=O)n(Cc1ccccc1)c1nnc(Nc3ccccc3)n21` here?
Answer: Its growth is 117%.

Question: With `O=c1c2sc3ncccc3c2nnn1-c1ccccc1` as the molecule, how does the growth read?
Answer: The growth was 103%.

Question: `CCCCCCCC[C@@H](O)CC(=O)N[C@@H](CC(N)=O)C(=O)N[C@@H](CCC(N)=O)C(=O)N[C@@H](CC(=O)c1cc(C)cc(O)c1C(=O)c1c(O)cccc1O)CC(C)C` was tested. Which growth did it give?
Answer: Its growth is 41.1%.

Question: With `COc1cc(/C(C#N)=C/c2ccc3c(c2OC)OCO3)cc2c1OCO2` as the molecule, how does the growth read?
Answer: The growth was 56.3%.

Question: `COc1ccc(Nc2[nH]n3c(=O)cc(C)nc3c2C(N)=O)c(OC)c1` was tested. Which growth did it give?
Answer: The growth was 99.2%.

Question: With `Fc1ccc(Nc2nc(NCCNc3ccnc4cc(Cl)ccc34)nc(N3CCOCC3)n2)cc1` as the molecule, how does the growth read?
Answer: The growth was 61.1%.

Question: Which growth does the source give for `CN(C)c1oc(C2OC2c2ccccc2)nc1C#N` (stereo not drawn) here?
Answer: Its growth is 109%.

These molecules were tested on SK-OV-3 ovarian in the same assay as above. Settings: 10 µM unless noted.

Question: How did the growth turn out when `COc1ccc(-c2c(N)n[nH]c2-c2cc3c(c(OC)c2OC)OCO3)cc1` was run?
Answer: Its growth is 106%.

Question: With `COc1cc(-c2nn(-c3cccc(NC(=O)c4cccc(C(F)(F)F)c4)c3)cc2-c2ccncc2)ccc1Cl` as the molecule, how does the growth read?
Answer: Its growth is 7.18% (active).

Question: For `Clc1ccc(-c2nc3ccccc3s2)cc1Cl`, which growth is on record?
Answer: The growth was 108%.

Question: Which growth does the source give for `Fc1ccc(CNCCNc2ncnc3c2cnn3-c2ccccc2)cc1` here?
Answer: Its growth is 94.6%.

Question: With `COc1ccc(-n2c(=O)sc3c(Cl)nc(C)nc32)c(OC)c1` as the molecule, how does the growth read?
Answer: Its growth is 83.8%.

Question: For `O=C(O)c1nc(-c2ccccc2)oc1N1CCOCC1`, which growth is on record?
Answer: Its growth is 92.7%.

Question: Which growth does the source give for `Cn1c(=O)c2[nH]c(C3CC=CCC3)nc2n(C)c1=O` (stereo not drawn) here?
Answer: Its growth is 99.1%.

Question: `COc1ccc(C2C=C(c3ccc(N)cc3)N=C3SC=CN32)cc1OC` (stereo not drawn) was tested. Which growth did it give?
Answer: The growth was 115%.

Question: How did the growth turn out when `O=S(=O)(NCCNc1nccc(-c2c(-c3ccc(O)cc3)nc3sccn23)n1)c1cccc2ccccc12` was run?
Answer: Its growth is 106%.

Question: Which growth does the source give for `O=S(=O)(NCCNc1nccc(-c2c(-c3ccc(F)cc3)nc3sccn23)n1)c1ccc(F)cc1` here?
Answer: Its growth is 92.7%.

Question: For `COc1ccc(/C=C2\CN(Cc3cn(CCNc4ccnc5cc(Cl)ccc45)nn3)C/C(=C\c3ccc(OC)c(OC)c3)C2=O)cc1OC`, which growth is on record?
Answer: The growth was 4.28% (active).

Question: How did the growth turn out when `Cc1ccc(S(=O)(=O)c2nc(-c3ccccc3)oc2S(C)(=O)=O)cc1` was run?
Answer: Its growth is 76.6%.

Question: For `COc1ccc(C2=Nn3c(nnc3-n3nc(C)cc3C)SC2)cc1`, which growth is on record?
Answer: Its growth is -3.05% (active).

Question: `O=C(O)/C=C/C(=O)c1ccc(Cl)cc1` was tested. Which growth did it give?
Answer: The growth was 107%.

Question: `Cc1ccc(S(=O)(=O)NCCNc2nccc(-c3c(-c4ccc(O)cc4)nc4sccn34)n2)cc1` was tested. Which growth did it give?
Answer: The growth was 107%.

Question: How did the growth turn out when `C=C1CCC[C@]2(C)CCC[C@H](C)[C@@H](OC(C)=O)[C@@H]3OC(=O)C(=C)[C@@H]3C[C@H]1O2` was run?
Answer: The growth was 85%.

Question: With `Cc1cc(N)n(S(=O)(=O)c2oc(-c3ccccc3)nc2C#N)n1` as the molecule, how does the growth read?
Answer: The growth was 91.8%.

Question: How did the growth turn out when `COc1ccc(-c2cc3c(OC)c(OC)c(OC)cc3oc2=O)cc1` was run?
Answer: Its growth is 67.1%.

Question: How did the growth turn out when `COc1ccc(OC)c(C2OC(c3ccc4ccccc4c3O)=NN2C(C)=O)c1` (stereo not drawn) was run?
Answer: The growth was 58%.

Question: `Cc1ccc(NS(=O)(=O)c2cc(C)ccc2C)cc1` was tested. Which growth did it give?
Answer: Its growth is 56.3%.

Question: `COc1cc(-c2nn(-c3cccc(NC(=O)c4ccccc4)c3)cc2-c2ccncc2)ccc1Cl` was tested. Which growth did it give?
Answer: Its growth is 42.1%.

Question: Which growth does the source give for `O=C(Nc1cccc(-n2cc(-c3ccncc3)c(-c3ccc(Cl)c(O)c3)n2)c1)Nc1ccc(Cl)c(Cl)c1` here?
Answer: Its growth is 18.7%.

Question: How did the growth turn out when `O=S(=O)(NCCNc1nccc(-c2c(-c3cccc(O)c3)nc3sccn23)n1)c1ccc(F)cc1` was run?
Answer: The growth was 85.9%.

Question: For `O=C(Nc1ccc2c(c1)OCCO2)C(=O)c1c[nH]c2ccccc12`, which growth is on record?
Answer: Its growth is 12.8%.

Question: For `CCCCCCCC/C=C/CCCCCCCC1=NC(C)(C)CN1C(C)(C)CO`, which growth is on record?
Answer: The growth was 70.3%.

Question: How did the growth turn out when `COc1ccc(-n2c(=S)sc3c(Cl)nc(C)nc32)c(OC)c1` was run?
Answer: Its growth is 80.1%.

Question: Which growth does the source give for `CCOC(=O)c1cn2c3c(cc(C)cc3c1=O)C(=O)/C(=C/c1ccccc1)C2` here?
Answer: The growth was 82.3%.

Question: With `CN(C)CC(C(=O)c1ccccc1)c1ccccc1` (stereo not drawn) as the molecule, how does the growth read?
Answer: Its growth is 88.4%.

Question: For `NC(=O)CCCN1C/C(=C\c2ccccc2)C(=O)c2ccccc21`, which growth is on record?
Answer: The growth was 89.5%.

Question: How did the growth turn out when `COc1ccc(Nc2nn3c(C)cc(C)nc3c2C(=O)Nc2ccc(C)cc2)c(OC)c1` was run?
Answer: Its growth is 87.7%.

Question: `COc1cc(-c2nn(-c3cccc(NC(=O)c4ccc(Cl)c(C(F)(F)F)c4)c3)cc2-c2ccncc2)ccc1Cl` was tested. Which growth did it give?
Answer: The growth was 64.3%.

Question: Which growth does the source give for `COc1cc(-c2nc(-c3nc4ccc(Cl)cc4[nH]3)cc3c2[nH]c2ccccc23)cc(OC)c1OC` here?
Answer: The growth was 103%.

Question: `Cc1c(C(N)=O)sc2c1c(=O)n(Cc1ccccc1)c1nnc(Nc3ccccc3)n21` was tested. Which growth did it give?
Answer: The growth was 99.1%.

Question: For `O=c1c2sc3ncccc3c2nnn1-c1ccccc1`, which growth is on record?
Answer: Its growth is 105%.

Question: With `CCCCCCCC[C@@H](O)CC(=O)N[C@@H](CC(N)=O)C(=O)N[C@@H](CCC(N)=O)C(=O)N[C@@H](CC(=O)c1cc(C)cc(O)c1C(=O)c1c(O)cccc1O)CC(C)C` as the molecule, how does the growth read?
Answer: Its growth is 63.4%.

Question: How did the growth turn out when `COc1cc(/C(C#N)=C/c2ccc3c(c2OC)OCO3)cc2c1OCO2` was run?
Answer: Its growth is 16.2%.

Question: For `COc1ccc(Nc2[nH]n3c(=O)cc(C)nc3c2C(N)=O)c(OC)c1`, which growth is on record?
Answer: The growth was 88.3%.

Question: `Fc1ccc(Nc2nc(NCCNc3ccnc4cc(Cl)ccc34)nc(N3CCOCC3)n2)cc1` was tested. Which growth did it give?
Answer: Its growth is 91.6%.

Question: How did the growth turn out when `CN(C)c1oc(C2OC2c2ccccc2)nc1C#N` (stereo not drawn) was run?
Answer: The growth was 79.2%.

Reference: PubChem BioAssay (NCI)
